Pyk2 oligo antag: antagonists of human Pyk2 oligomerization. Q14289. Q293 cells, Pyk2 FERM NanoBiT luminescence; stronger effect = lower value. z-score (the deposit names both 25 µM and 10 µM). actives 0.83% (n = 99,000). AID 1347419;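 active = Z-score of -3 or lower, scaled per plate to the spread of control and sample wells; inactive = z-score above -3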;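 note: negative z-score means lost luminescence so less FERM oligomerization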
M1 antagonist: antagonists of rat M1 muscarinic receptor; P08482; actives 3.4% (n = 64,000); CHO-M1 cells, Fluo-4 calcium, ACh EC80 antagonist mode; stronger effect = lower value; B-score at 10 µM;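 active = calcium fluorescence response, raw or row-and-column corrected B-score, differing from the plate sample mean either way at a set confidence level, mostly lower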
Target sequence (P08482 whole entry, looked up): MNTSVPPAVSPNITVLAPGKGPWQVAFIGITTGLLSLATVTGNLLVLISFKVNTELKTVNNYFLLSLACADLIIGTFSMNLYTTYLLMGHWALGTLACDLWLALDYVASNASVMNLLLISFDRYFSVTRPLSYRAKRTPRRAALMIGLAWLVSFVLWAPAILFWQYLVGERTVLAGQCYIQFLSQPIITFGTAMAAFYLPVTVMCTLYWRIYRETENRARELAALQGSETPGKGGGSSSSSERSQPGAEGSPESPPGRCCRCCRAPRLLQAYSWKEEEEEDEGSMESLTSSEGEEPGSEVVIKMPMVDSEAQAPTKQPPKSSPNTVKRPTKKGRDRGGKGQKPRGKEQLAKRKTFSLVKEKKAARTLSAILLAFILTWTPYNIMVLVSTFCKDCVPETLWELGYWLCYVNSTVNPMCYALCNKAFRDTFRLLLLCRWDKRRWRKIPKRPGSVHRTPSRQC
Cav3 T inh: human Cav3.2 channel inhibition, primary screen; O95180; B-score at 10 µM; Cav3.2-expressing cells, Fluo-4 calcium fluorescence FDSS; stronger effect = lower value; actives 4% (n = 100,000);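 active = single-dose well whose peak fluorescence ratio is a statistical outlier from its plate by either plate-standardised score or position-corrected B-score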
M1 ag: agonists of M1 muscarinic receptor. CHO-M1 cells, Fluo-4 calcium fluorescence, agonist mode; stronger effect = higher value. B-score at 10 µM. actives 3% (n = 64,000). AID 626;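 active = fluorescence rise, raw or as B-score row- and column-corrected plate score, outside the 99.7% band of its plate's samples, either direction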
M1 antag confirm: confirmation of rat M1 muscarinic receptor antagonists. calcium response (max-min fluorescence) at 10 µM. actives 43% (n = 1,700). CHO-M1 cells, Fluo-4 calcium, ACh EC80 antagonism; stronger effect = lower value. shares compounds with M1 antagonist;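 active = calcium response below the same-plate mean of wells given acetylcholine alone at its 80%-effect dose, minus 3 SD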
mGluR4 antag: mGluR4 (human) activity, M1 antagonist secondary assay | shares compounds with M1 antagonist | CHO-mGluR4 calcium flux, Fluo-4 fluorescence, glutamate EC80; stronger effect = lower value | fluorescence response (max-min) at 10 µM | actives 0.9% (n = 1,700);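 active = fluorescence response below the plate's average for near-maximal glutamate wells, less 3 SD of those wells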;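 note: raw unnormalized fluorescence span taken in the window right after glutamate addition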
A number is an active result; . = inactive; / = no result given. This is a sample that favours compounds with a hit; in the whole collection about 7.1% have one here.

SMILES	Pyk2 oligo antag	M1 antagonist	Cav3 T inh	M1 ag	M1 antag confirm	mGluR4 antag
Cc1c(N2C(=O)/C(=C/c3ccccc3)SC2=S)c(=O)n(-c2ccccc2)n1C	.	/	.	/	/	/
COCCN(C(=O)COc1ccccc1)c1nnc(-c2cccnc2)s1	.	-2.7	.	.	.	.
C=CCOC(=O)COc1ccc2c(C)c(C)c(=O)oc2c1	.	-2.61	.	.	.	.
CCOC(=O)CCc1c(C)c2ccc(OCC(=O)OC(C)C)cc2oc1=O	.	-2.4	.	.	.	.
CN1CCN(C2=Nc3ccccc3Oc3ccc(Cl)cc32)CC1	/	-13	.	.	15	.
CCOC(=O)N1CCC2(CC1)CC(=O)c1c(ccc3oc(C(=O)O)c(C)c13)O2	.	-3.3	.	.	.	.
Cn1c(CCN2CCCCC2)nc2cc(NS(=O)(=O)c3ccccc3)ccc21	.	-5.2	.	.	448	.
CC(C)C12CN3CC(C(C)C)(CN(C1)C31C(=O)Nc3ccccc31)C2=O (centres undefined)	.	.	.	.	/	/
Cc1csc(NC(C)c2nc3cc(C(F)(F)F)ccc3n2CCCO)n1 (centres undefined)	/	/	.	/	/	/
CCN(CC)S(=O)(=O)c1ccc(C(=O)OC2CCCCC2CN(C)C)cc1 (centres undefined)	.	-4.6	/	.	.	.
COc1ccc(NC(=O)C2CCCN2S(=O)(=O)c2cccc3cccnc23)c(OC)c1 (centres undefined)	/	.	.	.	/	/
COc1ccc(Cl)cc1NC(=O)CN(C)C1CCCCC1	.	/	.	/	/	/
Cn1c(=O)c2c(nc(CN3CCCCC3)n2CCCc2ccccc2)n(C)c1=O	.	.	.	.	/	/
COc1ccc(NC(=O)CN(c2ccccc2)S(=O)(=O)N(C)C)cc1OC	.	.	.	.	/	/
Cc1c(Cl)cccc1NC(=O)CSc1nnc(C)n1-c1ccccc1	.	.	.	.	/	/
CC(CCc1ccc(O)cc1)N(C)CCc1ccccc1 (centres undefined)	.	-3.1	.	.	404	.
CCn1c(=NC(=O)c2ccc(S(=O)(=O)N3CCOCC3)cc2)sc2cccc(OC)c21	.	-1.8	.	.	.	.
Cc1ccc(NC(=O)NC(=O)CN2C(=O)NC3(CCCCCCC3)C2=O)c(C)c1	.	-2.2	.	.	.	.
CC(C)/C=C1\CCCCC1N(C)C(=O)NC(C)C (centres undefined)	.	.	.	.	/	/
CC1(C)CC(=O)c2c(nn(-c3ccccc3)c2N)C1	.	-2.4	.	.	.	.
COc1ccc(S(=O)(=O)N(C)c2ccc(OCC(=O)Nc3cc(C)on3)cc2)cc1	.	-2.8	.	.	.	.
CCC(=O)Nc1nnc(SCC(=O)c2ccc3c(c2)Cc2ccccc2-3)s1	.	/	.	/	/	/
O=C1c2[nH]nc(-c3ccccc3O)c2C(c2ccccc2)N1Cc1ccco1 (centres undefined)	.	/	.	/	/	/
CCN1CCN(Cc2ccc(OC)c(OCc3ccccc3)c2)CC1	.	.	.	.	/	/
COc1ccccc1CNc1ccc(N2CCCCC2)cc1	.	-4.38	.	.	318	.
SMILES	Pyk2 oligo antag	M1 antagonist	Cav3 T inh	M1 ag	M1 antag confirm	mGluR4 antag
CCOC(=O)c1cc(C)n(CCCN2CCOCC2)c1C	.	-1	.	.	403	.
COC(=O)\C(C(C)=O)=C(/C=C/C=C/N(C)C)N(C)C	.	-2.4	.	.	.	.
CNC(=O)c1ccsc1NC(=O)c1ccc(Cl)s1	/	.	/	.	/	/
COC(=O)c1cc(Br)c(=O)n(CCc2ccc(F)cc2)c1	.	-4	.	.	.	.
Clc1ccc2nc(N3CCNCC3)nc(-c3ccccc3)c2c1	.	.	.	.	/	/
COc1ccc(NC(=O)N(CCCN(C)C)Cc2cc3cc(OC)ccc3[nH]c2=O)cc1	/	.	/	.	/	/
CC1=CCC2C(=O)N(c3ccccc3OC(=O)c3ccccc3F)C(=O)C2C1 (centres undefined)	.	/	/	/	/	/
CCOC(=O)c1cc2sccc2n1CC(=O)Nc1ccc2c(c1)OCCO2	-3.9	-0.93	.	.	.	.
CCS(=O)(=O)CCSc1nc2ccccc2o1	.	.	.	.	/	/
Nc1nc(SCC(=O)Nc2ccccc2Sc2ccccc2)n[nH]1	.	/	.	/	/	/

Screening data: PubChem, several laboratories
